SMILES strings stand for the structures. Records with an inconclusive call do not appear. Unmarked numbers belong to inactive results. Calls of active or inactive are those of the source. Calls come from the whole dose curve; as a rule, active = well fitted curve in the direction sought with a large enough effect; inconclusive = small, poorly fitted or top-dose-only effect, or another doubt; inactive = no such curve, though single readings can be large; an effect the other way counts as inactive or inconclusive.

Assay [1] relates to MCC-13. As to the kind of experiment: qHTS assay to identify novel small-molecules to repurpose for Merkel cell carcinoma treatment (AID 1296009). Note: nearly all actives have a fitted effect of over 60% in size. As to conditions: MCC and control cell lines, CellTiter-Glo viability, 72 h; series mostly up to 46 µM. In a few lines:
(§1)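 After compound transfer in DMSO, plates were kept 72 hr at 37 degree celsius. Luminescent ATP signal from CellTiter-Glo served as viability measure, normalized against DMSO and no-cell controls.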
(In qHTS, concentration-response curves come from the screen itself.)

Assay [2] relates to MCC-26. The description is as above. As to conditions: MCC and control cell lines, CellTiter-Glo viability, 72 h; series mostly up to 46 µM. In a few lines: as §1
Background: Cellular ATP, detected with luciferase, serves as a proxy for viable cell number.

Assay [3] has as its system MKL-1. The assay is described as above. Conditions: MCC and control cell lines, CellTiter-Glo viability, 72 h; series mostly up to 46 µM. The gist of the method: as §1
Assay [4] has as its system MKL-2. The description is as above. Conditions: MCC and control cell lines, CellTiter-Glo viability, 72 h; series mostly up to 46 µM. The gist of the method:
as §1

In assay [5] the test system is UISO. The description is as above. As to conditions: MCC and control cell lines, CellTiter-Glo viability, 72 h; series mostly up to 46 µM. In a few lines: as §1
Assay [6] deals with WaGa. The assay is described as above. As to conditions: MCC and control cell lines, CellTiter-Glo viability, 72 h; series mostly up to 46 µM. In a few lines: as §1
Assay [7] deals with C33A. The assay is described as follows: Primary qHTS to identify gynecologic anti-cancer compounds using libraries of approved drugs and bioactive compounds (AID 1345084). Note: nearly all actives have a fitted effect of over 55% in size. Note: potency is the fitted concentration of half-maximal effect. As to conditions: Gynecologic cancer cell panel viability, ATPlite luminescence, 48 h; series mostly up to 57.5 µM. The gist of the method:
(§2)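 Five-point cytotoxicity, 48 h drug exposure at 37 C, 5% CO2, on cells seeded 16 h beforehand. ATP content read by ATPlite luminescence.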

Assay [8] deals with CAOV3. The description is as above. As to conditions: Gynecologic cancer cell panel viability, ATPlite luminescence, 48 h; series mostly up to 57.5 µM. In a few lines:
as §2

Assay [9] deals with CASKI. Described as above. As to conditions: Gynecologic cancer cell panel viability, ATPlite luminescence, 48 h; series mostly up to 57.5 µM. The gist of the method:
as §2

The subject of assay [10] is Es-2. The assay is described as above. Conditions: Gynecologic cancer cell panel viability, ATPlite luminescence, 48 h; series mostly up to 57.5 µM. In a few lines:
as §2

For assay [11], the system named is HeLa. The description is as above. Conditions: Gynecologic cancer cell panel viability, ATPlite luminescence, 48 h; series mostly up to 57.5 µM. The gist of the method: as §2
In assay [12] the test system is Hek293T. Described as above. Conditions: Gynecologic cancer cell panel viability, ATPlite luminescence, 48 h, control line for the selectivity index; series mostly up to 57.5 µM. The gist of the method:
as §2

Assay [13] relates to JEG-3. The assay is described as above. As to conditions: Gynecologic cancer cell panel viability, ATPlite luminescence, 48 h; series mostly up to 57.5 µM. The gist of the method: as §2
Assay [14] deals with OV90. The description is as above. Conditions: Gynecologic cancer cell panel viability, ATPlite luminescence, 48 h; series mostly up to 57.5 µM. The gist of the method:
as §2

The test system of assay [15] is PA-1. The description is as above. Conditions: Gynecologic cancer cell panel viability, ATPlite luminescence, 48 h; series mostly up to 57.5 µM. In a few lines:
as §2

In assay [16] the test system is SKOV3. The assay is described as above. Conditions: Gynecologic cancer cell panel viability, ATPlite luminescence, 48 h; series mostly up to 57.5 µM. The gist of the method: as §2
For assay [17], the system named is Tov-21-G. The assay is described as above. Conditions: Gynecologic cancer cell panel viability, ATPlite luminescence, 48 h; series mostly up to 57.5 µM. The gist of the method:
as §2

For assay [18], the system named is Tov112D. The description is as above. Conditions: Gynecologic cancer cell panel viability, ATPlite luminescence, 48 h; series mostly up to 57.5 µM. The gist of the method: as §2
The subject of assay [19] is NIH3T3. As to the kind of experiment: qHTS assay to identify novel small-molecules to repurpose for Merkel cell carcinoma treatment (AID 1296009). Note: nearly all actives have a fitted effect of over 60% in size. Conditions: MCC and control cell lines, CellTiter-Glo viability, 72 h; at 44.8 µM (top of the series) unless noted. In a few lines: as §1

For the compound `O=c1[nH]cnc2nc[nH]c12`, the call in [1], in [2], in assay [3], in assay [4], in [5] and in assay [6] was inactive. Further, the call in [7], in assay [8], in assay [9], in assay [10], in assay [11] and in assay [12] was inactive. Also, the compound was called inactive in assay [13], in assay [15], in [16], in [17] and in assay [18]. In addition, the Potency result in assay [14] was “inactive”.
In the case of `O=C(/C=C/c1ccc(O)c(O)c1)O[C@@H]1C[C@@](OC(=O)/C=C/c2ccc(O)c(O)c2)(C(=O)O)C[C@@H](O)[C@@H]1O`, the compound was classed as inactive in assay [1], in assay [2], in [3], in assay [4], in [5] and in [6]. Further, the call in assay [7], in assay [8], in assay [9], in [10], in assay [11] and in assay [12] was inactive. Also, the outcome in [13], in assay [15], in assay [16], in assay [17] and in assay [18] was inactive. For the same compound, the Potency entry in assay [14] was “inactive”.
For the compound `CCc1nnc(NS(=O)(=O)c2ccc(N)cc2)s1`, the compound was called inactive in assay [1], in assay [2], in assay [3], in assay [4], in assay [5] and in assay [6]. The outcome in assay [7], in [8], in assay [9], in [10], in [11] and in assay [12] was inactive. For the same compound, the compound was called inactive in assay [13], in assay [15], in assay [16], in [17] and in assay [18]. In assay [14], the Potency entry was “inactive”.
`CN[C@@H]1[C@H](O)[C@H](NC)[C@H]2O[C@@]3(O)C(=O)C[C@@H](C)O[C@H]3O[C@@H]2[C@H]1O`: the outcome in [1], in assay [2], in [3], in assay [4], in [5] and in [6] was inactive. For the same compound, the call in assay [7], in assay [8], in assay [9], in assay [10], in [11] and in [12] was inactive. The compound was classed as inactive in assay [13], in assay [15], in assay [16], in assay [17] and in assay [18]. In assay [14], the Potency entry was “inactive”.
As to `NC(=O)N[C@@H](CCC(=O)O)C(=O)O`, the call in [1], in assay [2], in assay [3], in assay [4], in [19] and in assay [5] was inactive. For the same compound, the outcome in assay [6], in [7], in assay [9], in assay [10], in assay [12] and in assay [13] was inactive. Besides, the call in assay [16] was inactive. Moreover, the Potency entry in [14] is “inactive”.
For the compound `CC(=O)SC[C@@H](Cc1ccccc1)C(=O)NCC(=O)OCc1ccccc1`, the call in [1], in assay [2], in assay [3], in assay [4], in [5] and in [6] was inactive. Moreover, the compound was classed as inactive in assay [7], in assay [8], in assay [9], in assay [10], in assay [11] and in assay [12]. Moreover, the result in assay [13], in assay [15], in assay [16], in assay [17] and in assay [18] was inactive. In assay [14], the Potency entry is “inactive”.
For the compound `Cc1onc(-c2ccccc2)c1-c1ccc(S(N)(=O)=O)cc1`, the call in [1], in [2], in [3], in [4], in assay [19] and in assay [5] was inactive. Moreover, the compound was called inactive in [6], in assay [9], in assay [10], in assay [11], in [12] and in [13]. Also, the compound was called inactive in [15], in assay [16], in assay [17] and in [18]. Further, in assay [14], the Potency entry was “inactive”.
For the compound `CCN[C@H]1CN(CCCOC)S(=O)(=O)c2sc(S(N)(=O)=O)cc21`, the result in [1], in [2], in [3], in assay [4], in assay [19] and in assay [5] was inactive. Also, the outcome in assay [6], in [7], in assay [9], in assay [10], in [11] and in [12] was inactive. The compound was called inactive in assay [13], in [16], in assay [17] and in [18]. In addition, the Potency entry in assay [14] was “inactive”.
Take `CCCCCCCC(=O)OCC(O)CO` (centres undefined): the call in [1], in assay [2], in [3], in assay [4], in assay [5] and in [6] was inactive. In addition, the call in assay [7], in assay [8], in assay [9], in assay [10], in assay [11] and in assay [12] was inactive. The compound was classed as inactive in [13], in assay [15], in assay [16], in assay [17] and in assay [18]. Also, the Potency in [14] was 3.55 µM (active).
`CC(=O)Oc1cccc(C)c1`: the outcome in assay [1], in assay [2], in assay [3], in [4], in assay [5] and in [6] was inactive. The outcome in assay [7], in assay [8], in assay [9], in [10], in [11] and in [12] was inactive. Besides, the outcome in assay [13], in assay [15], in assay [16], in [17] and in assay [18] was inactive. Also, the Potency result in [14] was “inactive”.
For the compound `C/C=C/C(=O)N(CC)c1ccccc1C`, the outcome in assay [1], in assay [2], in assay [3], in [4], in assay [5] and in assay [6] was inactive. The result in assay [7], in [8], in [9], in [10], in assay [11] and in assay [12] was inactive. Also, the compound was classed as inactive in [13], in [15], in [16], in [17] and in [18]. Besides, the Potency entry in [14] is “inactive”.
Take `Cc1ccc(S(=O)(=O)NC(=O)NC2CCCCCCC2)cc1`: the compound was called inactive in assay [1], in assay [2], in assay [3], in [4], in assay [5] and in [6]. The result in assay [7], in [8], in assay [9], in assay [10], in [11] and in assay [12] was inactive. Moreover, the compound was called inactive in assay [13], in [15], in assay [16], in assay [17] and in assay [18]. Also, in assay [14], the Potency entry was “inactive”.
On to `O=C(O)Cc1ccc(CCNS(=O)(=O)c2ccc(Cl)cc2)cc1`, for which the result in assay [1], in assay [2], in [3], in [4], in [5] and in assay [6] was inactive. Also, the outcome in assay [7], in [8], in [9], in assay [10], in assay [11] and in assay [12] was inactive. Moreover, the call in [13], in assay [15], in assay [16], in assay [17] and in [18] was inactive. Further, the Potency entry in [14] is “inactive”.
For `CC(C)(C)NCC(O)COc1cccc2c1CCC(=O)N2` (centres undefined), the result in assay [1], in assay [2], in assay [3], in assay [4], in assay [5] and in [6] was inactive. Besides, the call in assay [7], in assay [8], in [9], in [10], in [11] and in [12] was inactive. The outcome in [13], in assay [15], in assay [16], in assay [17] and in assay [18] was inactive. Further, the Potency result in [14] was “inactive”.
`O=C(NCC(O)CO)c1c(I)c(C(=O)NCC(O)CO)c(I)c(N(CCO)C(=O)CO)c1I` (centres undefined): the compound was called inactive in [1], in [2], in assay [3], in assay [4], in assay [5] and in assay [6]. For the same compound, the call in assay [7], in assay [8], in assay [9], in assay [10], in assay [11] and in assay [12] was inactive. Also, the outcome in assay [13], in assay [15], in assay [16], in [17] and in assay [18] was inactive. In addition, the Potency result in assay [14] is “inactive”.

The values above are taken from PubChem BioAssay (NCATS).
